About 8,800 targets were measured; listed, in parts, are those with a hit and a random draw of the rest. About 0.5% of all pairs of compound and target were hits. Unmarked numbers belong to inactive results.
Experiments:
Experiment in all cases: log2 fold change, soluble protein after heating vs DMSO (PISA); higher = thermal stabilisation; K562 lysate, 10 uM; active = over 0.2 and 3.5 SD of the protein, either way, in both replicates (recomputed)
[1] = compound: NCC(=O)Nc1ccc(-n2nc(C(F)(F)F)cc2-c2ccc3c(ccc4ccccc43)c2)cc1
In short: (§1)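 K562 pellets were dounce-homogenised in PBS pH 7.4 with 1 mM MgCl2, and the crude extract at 1 mg/mL protein was treated with 10 μM compound for 30 min. Aliquots were heated for 3 min across 48°C-58°C, pooled, and brought to 0.5% NP-40 at 4°C; soluble protein was the supernatant after 21,000xg for 90 min. Soluble protein was quantified by TMTpro 16plex LC-MS/MS with channel sums equalised, and reported as log2 fold change in thermal stability against DMSO controls, with values from duplicates.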

[2] = compound: O=C(CCCCCCC(=O)Nc1ccccc1)NO [vorinostat]
In short: as §1

[3] = compound: O=C(O)c1ccc2c(c1)nc(Nc1cccc(Cl)c1)c1ccncc12 [silmitasertib]
In short: as §1

[4] = compound: O=C1NC(=O)C(c2cnc3ccccn23)=C1c1cn2c3c(cc(F)cc13)CN(C(=O)N1CCCCC1)CC2
In short: as §1

[5] = compound: c1cn2cc(-c3ccc4cn[nH]c4c3)nc(Nc3ccc(N4CCOCC4)cc3)c2n1 [entospletinib]
In short: as §1

GRK6 isoform 2 (UniProt P43250)
log2 fold change [1]: 0.001 | log2 fold change [2]: -0.227 | log2 fold change [3]: 0.48 (active) | log2 fold change [4]: -0.012 | log2 fold change [5]: -0.123

INTS5 (UniProt Q6P9B9)
UniProt Q6P9B9, sequence (Q6P9B9 whole entry, looked up): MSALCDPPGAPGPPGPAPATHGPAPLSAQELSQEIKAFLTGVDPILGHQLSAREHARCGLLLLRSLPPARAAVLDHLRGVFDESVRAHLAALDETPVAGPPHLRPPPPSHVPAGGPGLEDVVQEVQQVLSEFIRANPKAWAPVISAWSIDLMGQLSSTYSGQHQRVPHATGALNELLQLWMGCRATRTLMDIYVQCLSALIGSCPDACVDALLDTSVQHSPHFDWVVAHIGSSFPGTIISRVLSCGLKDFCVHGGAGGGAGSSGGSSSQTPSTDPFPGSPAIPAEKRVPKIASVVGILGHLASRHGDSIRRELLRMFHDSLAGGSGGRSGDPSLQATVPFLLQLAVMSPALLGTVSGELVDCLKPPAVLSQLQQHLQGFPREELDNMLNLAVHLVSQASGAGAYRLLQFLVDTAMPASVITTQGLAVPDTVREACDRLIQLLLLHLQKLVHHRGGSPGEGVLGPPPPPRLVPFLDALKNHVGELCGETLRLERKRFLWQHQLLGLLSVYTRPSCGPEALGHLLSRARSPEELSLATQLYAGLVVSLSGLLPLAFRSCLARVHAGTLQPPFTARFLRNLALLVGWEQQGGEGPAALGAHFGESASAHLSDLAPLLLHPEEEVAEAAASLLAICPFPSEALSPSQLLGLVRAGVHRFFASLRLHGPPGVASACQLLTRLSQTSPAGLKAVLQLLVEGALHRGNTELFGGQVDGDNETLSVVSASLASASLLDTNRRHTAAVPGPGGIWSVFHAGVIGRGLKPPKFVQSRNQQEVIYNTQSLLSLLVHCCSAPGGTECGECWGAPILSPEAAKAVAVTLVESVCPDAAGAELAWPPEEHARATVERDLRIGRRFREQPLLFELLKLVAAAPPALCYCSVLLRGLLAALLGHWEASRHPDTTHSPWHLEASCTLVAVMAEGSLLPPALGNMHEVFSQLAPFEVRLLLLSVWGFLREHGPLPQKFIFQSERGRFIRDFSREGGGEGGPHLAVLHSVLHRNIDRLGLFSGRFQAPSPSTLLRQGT
log2 fold change [1]: -0.045 | log2 fold change [2]: -0.56 (active) | log2 fold change [3]: 0.088 | log2 fold change [4]: 0.039 | log2 fold change [5]: 0.093

HNRNPDL (UniProt O14979)
log2 fold change [1]: -0.032 | log2 fold change [2]: 0.133 | log2 fold change [3]: -0.01 | log2 fold change [4]: 0.01 | log2 fold change [5]: 0.01

HDAC6 (UniProt Q9UBN7)
log2 fold change [1]: -0.039 | log2 fold change [2]: 0.513 (active) | log2 fold change [3]: 0.016 | log2 fold change [4]: -0.047 | log2 fold change [5]: 0.007

KDM1A (UniProt O60341)
log2 fold change [1]: 0.01 | log2 fold change [2]: -0.163 | log2 fold change [3]: 0.009 | log2 fold change [4]: -0.009 | log2 fold change [5]: 0.01

HMBOX1 isoform 5 (UniProt Q6NT76)
log2 fold change [1]: 0.004 | log2 fold change [2]: 0.093 | log2 fold change [3]: 0.025 | log2 fold change [4]: 0.02 | log2 fold change [5]: -0.063

INPPL1 (UniProt O15357)
UniProt O15357, sequence (O15357 whole entry, looked up): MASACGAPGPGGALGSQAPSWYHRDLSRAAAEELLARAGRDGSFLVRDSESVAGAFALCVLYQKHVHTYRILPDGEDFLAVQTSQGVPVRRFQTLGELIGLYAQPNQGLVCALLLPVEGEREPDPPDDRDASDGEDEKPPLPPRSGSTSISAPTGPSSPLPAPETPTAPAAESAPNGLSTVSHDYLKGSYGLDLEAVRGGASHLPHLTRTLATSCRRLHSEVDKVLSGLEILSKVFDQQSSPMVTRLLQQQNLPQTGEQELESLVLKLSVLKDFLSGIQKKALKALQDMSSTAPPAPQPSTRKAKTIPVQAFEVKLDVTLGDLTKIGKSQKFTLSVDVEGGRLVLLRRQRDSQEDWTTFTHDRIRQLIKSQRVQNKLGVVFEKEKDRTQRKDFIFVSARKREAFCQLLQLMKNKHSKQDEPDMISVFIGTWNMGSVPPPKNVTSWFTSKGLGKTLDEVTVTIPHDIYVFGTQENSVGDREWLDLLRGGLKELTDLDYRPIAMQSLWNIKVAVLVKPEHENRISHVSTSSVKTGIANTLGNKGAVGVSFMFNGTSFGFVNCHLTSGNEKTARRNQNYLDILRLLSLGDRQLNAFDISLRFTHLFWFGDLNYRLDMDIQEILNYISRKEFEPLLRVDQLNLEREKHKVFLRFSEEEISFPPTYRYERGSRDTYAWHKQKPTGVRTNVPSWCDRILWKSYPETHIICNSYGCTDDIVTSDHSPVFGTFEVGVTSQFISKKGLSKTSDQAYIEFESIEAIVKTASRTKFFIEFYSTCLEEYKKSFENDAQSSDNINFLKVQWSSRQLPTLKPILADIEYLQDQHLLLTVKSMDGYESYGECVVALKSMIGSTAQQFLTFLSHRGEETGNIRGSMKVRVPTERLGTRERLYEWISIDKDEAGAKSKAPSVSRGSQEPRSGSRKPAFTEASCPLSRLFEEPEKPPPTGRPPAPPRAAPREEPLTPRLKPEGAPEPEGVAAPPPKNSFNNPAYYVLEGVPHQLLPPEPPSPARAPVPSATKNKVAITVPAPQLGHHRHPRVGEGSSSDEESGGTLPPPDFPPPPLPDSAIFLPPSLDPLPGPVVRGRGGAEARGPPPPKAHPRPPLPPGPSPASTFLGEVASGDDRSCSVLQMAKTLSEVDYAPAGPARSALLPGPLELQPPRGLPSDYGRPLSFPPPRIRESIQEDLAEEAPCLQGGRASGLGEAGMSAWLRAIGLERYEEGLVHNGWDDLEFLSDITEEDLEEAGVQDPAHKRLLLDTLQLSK
log2 fold change [1]: 0.025 | log2 fold change [2]: -0.528 (active) | log2 fold change [3]: 0.057 | log2 fold change [4]: 0.017 | log2 fold change [5]: -0.015

KCTD20 (UniProt Q7Z5Y7)
log2 fold change [1]: -0.137 | log2 fold change [2]: -0.323 (active) | log2 fold change [3]: 0.035 | log2 fold change [4]: 0.053 | log2 fold change [5]: 0.091

HLCS (UniProt P50747)
log2 fold change [1]: -0.048 | log2 fold change [2]: -0.054 | log2 fold change [3]: -0.012 | log2 fold change [4]: 0.004 | log2 fold change [5]: 0.009

GTF2I (UniProt P78347)
log2 fold change [1]: -0.001 | log2 fold change [2]: -0.287 (active) | log2 fold change [3]: 0.091 | log2 fold change [4]: -0.005 | log2 fold change [5]: -0.017

GLB1 (UniProt P16278)
log2 fold change [1]: 0.003 | log2 fold change [2]: -0.013 | log2 fold change [3]: -0.03 | log2 fold change [4]: -0.043 | log2 fold change [5]: -0.018

HSPA8 (UniProt P11142)
UniProt P11142, sequence (P11142 whole entry, looked up): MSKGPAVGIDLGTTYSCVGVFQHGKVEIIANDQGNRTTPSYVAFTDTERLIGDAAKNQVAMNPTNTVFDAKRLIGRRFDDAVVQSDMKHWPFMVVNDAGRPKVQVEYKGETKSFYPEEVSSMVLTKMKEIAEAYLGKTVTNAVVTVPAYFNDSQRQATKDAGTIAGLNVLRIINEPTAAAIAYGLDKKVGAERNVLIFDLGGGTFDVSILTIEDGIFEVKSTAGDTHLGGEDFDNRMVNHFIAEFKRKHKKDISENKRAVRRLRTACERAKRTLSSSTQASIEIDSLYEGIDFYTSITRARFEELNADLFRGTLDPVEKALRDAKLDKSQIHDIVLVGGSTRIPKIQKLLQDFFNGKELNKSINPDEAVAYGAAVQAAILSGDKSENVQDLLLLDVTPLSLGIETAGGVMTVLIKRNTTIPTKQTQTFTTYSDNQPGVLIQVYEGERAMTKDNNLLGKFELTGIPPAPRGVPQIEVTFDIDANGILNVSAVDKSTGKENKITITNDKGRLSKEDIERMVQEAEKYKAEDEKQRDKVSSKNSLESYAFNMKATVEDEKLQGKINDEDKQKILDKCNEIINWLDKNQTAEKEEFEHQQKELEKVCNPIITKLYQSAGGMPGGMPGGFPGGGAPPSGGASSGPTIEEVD
log2 fold change [1]: -0.008 | log2 fold change [2]: 0.105 | log2 fold change [3]: -0.009 | log2 fold change [4]: -0.011 | log2 fold change [5]: -0.002

GSTZ1 (UniProt G3V4T6)
log2 fold change [1]: 0.088 | log2 fold change [2]: 0.167 | log2 fold change [3]: -0.002 | log2 fold change [4]: -0.015 | log2 fold change [5]: -0.031

GOLPH3 (UniProt Q9H4A6)
UniProt Q9H4A6, sequence (Q9H4A6 whole entry, looked up): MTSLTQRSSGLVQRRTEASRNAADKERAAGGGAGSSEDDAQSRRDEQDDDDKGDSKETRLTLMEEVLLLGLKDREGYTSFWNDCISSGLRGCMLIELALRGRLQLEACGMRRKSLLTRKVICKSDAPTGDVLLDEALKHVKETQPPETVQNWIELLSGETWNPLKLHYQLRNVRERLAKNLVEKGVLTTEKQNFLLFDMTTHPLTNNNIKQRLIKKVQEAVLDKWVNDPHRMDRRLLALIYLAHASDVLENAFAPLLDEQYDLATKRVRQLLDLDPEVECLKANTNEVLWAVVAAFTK
log2 fold change [1]: -0.06 | log2 fold change [2]: -0.06 | log2 fold change [3]: -0.001 | log2 fold change [4]: 0.023 | log2 fold change [5]: 0.026

ISOC2 (UniProt Q96AB3)
UniProt Q96AB3, sequence (Q96AB3 whole entry, looked up): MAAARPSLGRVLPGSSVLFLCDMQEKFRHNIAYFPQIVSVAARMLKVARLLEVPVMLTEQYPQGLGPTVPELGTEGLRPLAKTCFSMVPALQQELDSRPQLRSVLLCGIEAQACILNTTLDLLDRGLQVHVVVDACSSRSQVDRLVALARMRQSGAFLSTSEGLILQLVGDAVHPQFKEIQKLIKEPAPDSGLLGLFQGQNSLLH
log2 fold change [1]: -0.064 | log2 fold change [2]: 0.304 (active) | log2 fold change [3]: -0.036 | log2 fold change [4]: 0 | log2 fold change [5]: 0.033

HMGN5 (UniProt P82970)
log2 fold change [1]: -0.014 | log2 fold change [2]: 0.14 | log2 fold change [3]: 0.002 | log2 fold change [4]: -0.005 | log2 fold change [5]: 0.002

HECW2 (UniProt Q9P2P5)
log2 fold change [1]: -0.018 | log2 fold change [2]: -0.058 | log2 fold change [3]: 0.011 | log2 fold change [4]: -0.004 | log2 fold change [5]: -0.09

GON4L (UniProt Q3T8J9)
log2 fold change [1]: -0.051 | log2 fold change [2]: -0.162 | log2 fold change [3]: 0.066 | log2 fold change [4]: -0.076 | log2 fold change [5]: 0.067

HSPBAP1 (UniProt Q96EW2)
log2 fold change [2]: -0.07 | log2 fold change [3]: 0.044 | log2 fold change [4]: -0.014 | log2 fold change [5]: -0.125

HMGN5 (UniProt Q5JSK9)
log2 fold change [5]: -0.187

HNRNPM (UniProt M0QZM1)
log2 fold change [1]: 0.125 | log2 fold change [4]: 0.038 | log2 fold change [5]: 0

IRS2 (UniProt Q9Y4H2)
log2 fold change [2]: -0.034 | log2 fold change [3]: -0.065 | log2 fold change [4]: 0.14

GPA33 (UniProt Q99795)
log2 fold change [1]: 0.041 | log2 fold change [2]: 0.14 | log2 fold change [3]: 0.051 | log2 fold change [5]: 0.017

IGFBP4 (UniProt P22692)
log2 fold change [2]: 0.049 | log2 fold change [3]: -0.026 | log2 fold change [4]: 0.023

ISL2 (UniProt Q96A47)
UniProt Q96A47, sequence (Q96A47 whole entry, looked up): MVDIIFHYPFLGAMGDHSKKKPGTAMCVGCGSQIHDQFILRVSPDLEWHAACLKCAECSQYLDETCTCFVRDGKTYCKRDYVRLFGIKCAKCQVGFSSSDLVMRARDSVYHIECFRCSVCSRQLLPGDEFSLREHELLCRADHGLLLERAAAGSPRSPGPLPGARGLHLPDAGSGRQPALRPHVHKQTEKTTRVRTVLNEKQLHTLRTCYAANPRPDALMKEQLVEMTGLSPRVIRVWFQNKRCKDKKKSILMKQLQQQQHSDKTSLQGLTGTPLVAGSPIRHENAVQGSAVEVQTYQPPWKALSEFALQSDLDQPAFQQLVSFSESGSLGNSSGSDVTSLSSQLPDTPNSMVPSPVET
log2 fold change [2]: -0.026 | log2 fold change [3]: 0.04 | log2 fold change [4]: 0.179

INTS10 (UniProt Q9NVR2)
UniProt Q9NVR2, sequence (Q9NVR2 whole entry, looked up): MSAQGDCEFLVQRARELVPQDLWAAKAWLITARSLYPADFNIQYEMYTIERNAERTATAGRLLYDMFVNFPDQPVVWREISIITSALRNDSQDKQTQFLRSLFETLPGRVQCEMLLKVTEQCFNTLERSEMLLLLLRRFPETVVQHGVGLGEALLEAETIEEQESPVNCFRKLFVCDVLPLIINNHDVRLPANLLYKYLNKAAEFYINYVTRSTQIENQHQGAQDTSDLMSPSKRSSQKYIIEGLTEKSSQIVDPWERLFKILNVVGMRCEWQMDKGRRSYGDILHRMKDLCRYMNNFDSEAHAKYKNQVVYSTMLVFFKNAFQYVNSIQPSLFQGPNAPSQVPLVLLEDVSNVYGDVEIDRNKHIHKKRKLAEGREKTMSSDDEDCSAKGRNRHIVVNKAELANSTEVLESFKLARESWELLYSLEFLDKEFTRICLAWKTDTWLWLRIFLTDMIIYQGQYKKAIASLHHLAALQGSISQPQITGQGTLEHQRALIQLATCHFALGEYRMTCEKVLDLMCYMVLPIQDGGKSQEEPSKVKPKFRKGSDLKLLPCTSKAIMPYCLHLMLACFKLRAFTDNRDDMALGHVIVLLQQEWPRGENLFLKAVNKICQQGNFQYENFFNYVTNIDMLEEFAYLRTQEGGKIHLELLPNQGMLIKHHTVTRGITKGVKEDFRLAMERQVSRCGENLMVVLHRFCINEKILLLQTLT
log2 fold change [1]: 0.027 | log2 fold change [2]: -0.438 (active) | log2 fold change [3]: 0.047 | log2 fold change [4]: 0.002 | log2 fold change [5]: 0.006

HSPA8 (UniProt E9PN89)
log2 fold change [2]: -0.01 | log2 fold change [3]: 0.016 | log2 fold change [4]: -0.017 | log2 fold change [5]: -0.024

KIAA0930 isoform 2 (UniProt Q6ICG6)
UniProt Q6ICG6, sequence (Q6ICG6 whole entry, looked up): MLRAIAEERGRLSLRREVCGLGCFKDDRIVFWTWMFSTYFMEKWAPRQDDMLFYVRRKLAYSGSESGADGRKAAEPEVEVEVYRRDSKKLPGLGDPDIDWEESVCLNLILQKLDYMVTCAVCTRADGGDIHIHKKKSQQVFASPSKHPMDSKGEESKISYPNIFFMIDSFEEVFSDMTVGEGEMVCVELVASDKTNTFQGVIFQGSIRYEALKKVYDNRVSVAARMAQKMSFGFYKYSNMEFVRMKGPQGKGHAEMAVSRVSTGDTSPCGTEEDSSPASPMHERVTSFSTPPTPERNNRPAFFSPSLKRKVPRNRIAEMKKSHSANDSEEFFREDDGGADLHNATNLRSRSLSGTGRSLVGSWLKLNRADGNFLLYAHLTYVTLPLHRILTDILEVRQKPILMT
log2 fold change [1]: 0.046 | log2 fold change [4]: -0.057 | log2 fold change [5]: 0.062

GORASP1 (UniProt Q9BQQ3)
log2 fold change [1]: -0.041 | log2 fold change [2]: -0.01 | log2 fold change [3]: 0.067 | log2 fold change [4]: -0.018 | log2 fold change [5]: -0.09

KBTBD2 (UniProt Q8IY47)
log2 fold change [1]: 0.047 | log2 fold change [2]: 0.145 | log2 fold change [3]: -0.039 | log2 fold change [4]: 0.038 | log2 fold change [5]: 0.026

HYDIN (UniProt Q4G0P3)
log2 fold change [1]: 0.028 | log2 fold change [5]: -0.005

Reference: the supplement of paper PMC10849652
